PubChem BioAssay
Calls of active or inactive are those of the source.

Assays:
[1] = tested on: Plasmodium falciparum Sir2 (PF13_0152, Sir2A); test: pfSir2 binders on small-molecule microarrays, primary screen, biochemical, small-molecule microarray, 635 nm fluorescence (AID 1098); conditions: small-molecule microarray binding, fluorescence 635 nm; higher = more signal;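 further: score merges spot fluorescence intensity with its signal-to-noise ratio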
[2] = small-molecule microarray binders of probe aDKK1, primary screen, biochemical, biotinylated probe, 635/667 nm fluorescence (AID 1099); conditions: higher = more signal;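 further: score merges 667nm spot fluorescence with signal to noise across triplicate slides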
[3] = small-molecule microarray binders of probe aCHRDL2, primary screen, biochemical, biotinylated probe, 635/667 nm fluorescence (AID 1100); conditions: higher = more signal
[4] = splicing luciferase reporter signal modulators, primary screen, spliceosome inhibition project, cell-based, HEK293, splice +/- reporter (AID 1101); conditions: luminescence, 24 h, higher = more signal, called active from +8 up or from −8 down;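 further: HEK293 cells carrying a splicing-competent luciferase reporter gene; test concentration not given here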
[5] = target: Fibroblast growth factor 10 (Homo sapiens) (UniProt O15520); test: FGF10 binders on small-molecule microarrays, primary screen, biochemical, small-molecule microarray, 635 nm fluorescence (AID 1102); conditions: FGF10 binding, fluorescence 635 nm, higher = more signal
[6] = tested on: glycogen synthase kinase-3 (GSK3A per assay name; protocol says GSK3B); test: GSK3 binders on small-molecule microarrays, primary screen, biochemical, small-molecule microarray, 635 nm fluorescence, GSK3A (AID 1103); conditions: small-molecule microarray binding, fluorescence 635 nm; higher = more signal; further: the record names both GSK3A and GSK3B
[7] = target: Epidermal growth factor receptor (Homo sapiens) (UniProt P00533); test: EGFR binders on small-molecule microarrays, primary screen, biochemical, small-molecule microarray, 635 nm fluorescence (AID 1104); conditions: EGFR binding, higher = more signal;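 further: score merges 667 nm emission intensity with spot signal to noise over triplicate slides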
[8] = target: Follistatin-related protein 3 (Homo sapiens) (UniProt O95633); test: FSTL3 binders on small-molecule microarrays, primary screen, biochemical, small-molecule microarray, 635 nm fluorescence (AID 1105); conditions: FSTL3 binding, higher = more signal;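 further: score merges emission near 667 nm and signal to noise per printed spot across three slides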
[9] = target: Dickkopf-related protein 1 (Homo sapiens) (UniProt O94907); test: DKK1 binders on small-molecule microarrays, primary screen, biochemical, small-molecule microarray, 635 nm fluorescence scan (AID 1106); conditions: DKK1 binding, higher = more signal;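 further: score merges emission near 667 nm with signal to noise over three replicate slides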
[10] = tested on: Inhibin beta A chain (activin A); test: INHBA (activin A) binders on microarrays, primary screen, biochemical, small-molecule microarray, 635 nm fluorescence scan (AID 1107); conditions: small-molecule microarray binding, higher = more signal;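 further: mouse activin A protein probed at 4.33 µg/mL on printed slides; score merges bound-protein fluorescence near 667 nm with spot signal-to-noise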
[11] = tested on: Human papillomavirus type 1a protein E7 (residues 44-93); test: HPV1a E7 fragment binders on microarrays, primary screen, biochemical, small-molecule microarray, residues 44-93, 635 nm fluorescence (AID 1108); conditions: small-molecule microarray binding, fluorescence 635 nm; higher = more signal;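 further: E7 fragment applied at 1 µg/mL in TBST for 1 h at 4 C; score combines spot fluorescence with its signal to noise ratio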
[12] = modulators of HCV replicon luciferase signal, primary screen, HCV replication inhibitor project, Huh7 cells, luciferase reporter (AID 1109); conditions: 48 h, higher = more signal;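 further: huh7 hepatoma cells harbouring a luciferase neomycin HCV replicon reporter; luciferase luminescence as measure of HCV replicon replication; test concentration not given here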
[13] = target: Left-right determination factor 2 (Homo sapiens) (UniProt O00292); test: LEFTY2 binders on small-molecule microarrays, primary screen, biochemical, small-molecule microarray, 635 nm fluorescence scan (AID 1110); conditions: LEFTY2 binding, higher = more signal
[14] = target: Calmodulin-1 (Homo sapiens) (UniProt P0DP23); test: CALM1 binders on microarrays, EGTA buffer, profiling panel, biochemical, small-molecule microarray, Cy5-labelled CALM1 (AID 1111); conditions: Cy5-CALM1 binding fluorescence, higher = more signal;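 further: labelled calmodulin applied in Tris saline Tween buffer holding calcium plus EGTA and DTT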
[15] = target: Calmodulin-1 (Homo sapiens) (UniProt P0DP23); test: calcium-bound CALM1 binders on microarrays, profiling panel, artefact control for SMM control-protein annotation, biochemical, small-molecule microarray, Cy5-labelled CALM1, plus calcium (AID 1112); conditions: Cy5-CALM1 binding fluorescence, higher = more signal;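 further: score merges spot fluorescence with signal to noise from triplicate slides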
[16] = small-molecule microarray binders of probe aWnt5a, primary screen, biochemical, biotinylated probe, 635/667 nm fluorescence (AID 1113); conditions: higher = more signal;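 further: score merges 667 nm fluorescence intensity with signal-to-noise per printed feature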
[17] = small-molecule microarray binders of probe aShh, primary screen, biochemical, biotinylated probe, 635/667 nm fluorescence (AID 1114); conditions: higher = more signal;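 further: probe is biotin-labelled aShh protein from a stem cell growth factor screen; measures binding of labelled protein to compounds printed on the slide; score merges feature fluorescence at 667 nm with signal-to-noise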
[18] = small-molecule microarray binders of probe aNog, primary screen, biochemical, biotinylated probe, 635/667 nm fluorescence (AID 1115); conditions: higher = more signal;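 further: probe is biotinylated aNog protein used at 0.15 µg/mL for 1 h at 4 C; z-score combines 667 nm fluorescence of each spot with its signal to noise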
[19] = target: Torsin-1A-interacting protein 1 (Homo sapiens) (UniProt Q5JTV8); test: LAP1 binders from COS7 cell lysate, primary screen, small-molecule microarray, 635/667 nm fluorescence (AID 1116); conditions: COS7-hLAP1 lysate binding, 635 nm fluorescence, higher = more signal
[20] = target: Alpha-bungarotoxin (Bungarus multicinctus) (UniProt P60615); test: alpha-bungarotoxin binders on microarray, profiling panel, artefact control for SMM control protein annotation, biochemical, small-molecule microarray, Alexa647 label, 635/667 nm fluorescence (AID 1117); conditions: alpha-BTX-A647 binding fluorescence, higher = more signal
Alpha-bungarotoxin (Bungarus multicinctus), sequence (P60615 whole entry, looked up): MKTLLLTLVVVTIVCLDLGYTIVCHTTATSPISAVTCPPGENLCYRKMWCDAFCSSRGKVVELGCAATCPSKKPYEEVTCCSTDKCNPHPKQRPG

Dickkopf-related protein 1 (Homo sapiens), sequence (O94907 whole entry, looked up): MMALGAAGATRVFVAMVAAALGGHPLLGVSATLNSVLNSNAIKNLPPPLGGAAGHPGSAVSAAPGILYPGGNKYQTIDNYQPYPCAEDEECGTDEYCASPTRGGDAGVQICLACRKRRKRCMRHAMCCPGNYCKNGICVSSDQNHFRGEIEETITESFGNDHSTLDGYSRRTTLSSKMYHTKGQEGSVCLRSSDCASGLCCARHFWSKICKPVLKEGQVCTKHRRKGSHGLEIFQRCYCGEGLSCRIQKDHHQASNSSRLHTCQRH
Left-right determination factor 2 (Homo sapiens), sequence (O00292 whole entry, looked up): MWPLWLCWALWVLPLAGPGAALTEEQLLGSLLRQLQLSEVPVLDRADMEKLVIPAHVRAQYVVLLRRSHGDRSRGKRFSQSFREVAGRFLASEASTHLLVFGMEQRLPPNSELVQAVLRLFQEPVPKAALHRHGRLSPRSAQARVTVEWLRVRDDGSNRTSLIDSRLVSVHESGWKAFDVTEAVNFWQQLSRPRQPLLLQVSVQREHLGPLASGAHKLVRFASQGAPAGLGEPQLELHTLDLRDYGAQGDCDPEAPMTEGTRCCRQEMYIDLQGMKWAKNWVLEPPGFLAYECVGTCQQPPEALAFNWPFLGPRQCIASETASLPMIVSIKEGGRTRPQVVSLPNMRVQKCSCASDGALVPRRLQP
Follistatin-related protein 3 (Homo sapiens), sequence (O95633 whole entry, looked up): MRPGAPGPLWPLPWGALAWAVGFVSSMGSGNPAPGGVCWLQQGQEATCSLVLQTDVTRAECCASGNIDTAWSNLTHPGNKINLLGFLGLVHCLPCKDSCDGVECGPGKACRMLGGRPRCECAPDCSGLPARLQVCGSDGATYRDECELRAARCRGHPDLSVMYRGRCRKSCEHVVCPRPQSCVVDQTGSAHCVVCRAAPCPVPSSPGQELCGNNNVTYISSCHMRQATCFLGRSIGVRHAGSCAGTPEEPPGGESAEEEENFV
Fibroblast growth factor 10 (Homo sapiens), sequence (O15520 whole entry, looked up): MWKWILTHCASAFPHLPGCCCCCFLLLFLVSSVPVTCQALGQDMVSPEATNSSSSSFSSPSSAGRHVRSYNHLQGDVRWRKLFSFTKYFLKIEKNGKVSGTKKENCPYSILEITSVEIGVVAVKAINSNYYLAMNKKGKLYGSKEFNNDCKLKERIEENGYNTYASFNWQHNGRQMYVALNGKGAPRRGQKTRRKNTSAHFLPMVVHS
Epidermal growth factor receptor (Homo sapiens), sequence (P00533 whole entry, looked up): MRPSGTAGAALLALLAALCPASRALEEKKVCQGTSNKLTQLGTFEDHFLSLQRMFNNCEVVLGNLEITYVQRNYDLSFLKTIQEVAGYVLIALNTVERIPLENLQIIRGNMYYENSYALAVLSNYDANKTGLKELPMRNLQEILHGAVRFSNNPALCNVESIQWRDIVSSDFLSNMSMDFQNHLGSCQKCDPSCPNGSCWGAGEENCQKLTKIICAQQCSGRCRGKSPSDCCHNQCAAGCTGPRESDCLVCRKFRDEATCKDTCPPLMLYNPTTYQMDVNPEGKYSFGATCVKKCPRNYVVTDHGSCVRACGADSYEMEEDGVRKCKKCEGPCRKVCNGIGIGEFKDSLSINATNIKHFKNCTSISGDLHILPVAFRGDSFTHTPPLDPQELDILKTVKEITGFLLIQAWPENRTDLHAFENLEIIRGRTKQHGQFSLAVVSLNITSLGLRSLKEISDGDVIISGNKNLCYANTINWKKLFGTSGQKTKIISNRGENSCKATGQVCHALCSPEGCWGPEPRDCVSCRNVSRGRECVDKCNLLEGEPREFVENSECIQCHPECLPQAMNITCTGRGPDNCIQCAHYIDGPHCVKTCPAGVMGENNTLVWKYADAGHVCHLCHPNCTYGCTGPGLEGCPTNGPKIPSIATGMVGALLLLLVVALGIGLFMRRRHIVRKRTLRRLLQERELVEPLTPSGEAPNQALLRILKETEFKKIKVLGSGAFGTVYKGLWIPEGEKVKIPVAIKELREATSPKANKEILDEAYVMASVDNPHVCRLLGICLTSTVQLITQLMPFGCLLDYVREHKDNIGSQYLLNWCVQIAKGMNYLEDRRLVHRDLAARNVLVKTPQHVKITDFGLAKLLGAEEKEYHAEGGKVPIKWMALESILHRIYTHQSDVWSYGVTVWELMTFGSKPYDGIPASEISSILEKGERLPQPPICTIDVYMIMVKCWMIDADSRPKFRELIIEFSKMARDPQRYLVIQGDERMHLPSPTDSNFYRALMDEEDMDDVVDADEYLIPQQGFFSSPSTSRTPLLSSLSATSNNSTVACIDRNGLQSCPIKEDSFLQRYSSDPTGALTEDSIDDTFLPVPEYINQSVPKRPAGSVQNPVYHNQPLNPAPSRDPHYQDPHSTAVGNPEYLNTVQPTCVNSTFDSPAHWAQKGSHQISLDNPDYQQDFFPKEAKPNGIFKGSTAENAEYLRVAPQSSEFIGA
Torsin-1A-interacting protein 1 (Homo sapiens), sequence (Q5JTV8 whole entry, looked up): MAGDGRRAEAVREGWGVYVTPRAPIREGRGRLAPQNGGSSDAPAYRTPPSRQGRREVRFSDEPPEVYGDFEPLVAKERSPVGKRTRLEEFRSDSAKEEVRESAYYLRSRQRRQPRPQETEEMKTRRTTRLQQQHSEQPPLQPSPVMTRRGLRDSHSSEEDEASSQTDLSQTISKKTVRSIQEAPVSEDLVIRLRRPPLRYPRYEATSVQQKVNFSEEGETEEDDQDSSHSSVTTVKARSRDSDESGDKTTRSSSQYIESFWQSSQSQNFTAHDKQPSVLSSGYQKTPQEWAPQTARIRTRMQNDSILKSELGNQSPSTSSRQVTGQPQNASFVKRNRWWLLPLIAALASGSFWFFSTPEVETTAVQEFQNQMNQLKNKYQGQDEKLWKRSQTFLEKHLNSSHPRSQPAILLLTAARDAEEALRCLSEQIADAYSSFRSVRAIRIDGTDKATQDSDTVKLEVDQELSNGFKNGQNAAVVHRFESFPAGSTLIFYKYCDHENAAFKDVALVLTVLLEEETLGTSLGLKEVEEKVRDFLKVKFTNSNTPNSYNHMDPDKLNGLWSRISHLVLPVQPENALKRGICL

Compound | composite z-score [1] | composite z-score [2] | composite z-score [3] | z-score [4] | composite z-score [5] | composite z-score [6] | composite z-score [7] | composite z-score [8] | composite z-score [9] | composite z-score [10] | composite z-score [11] | z-score [12] | composite z-score [13] | composite z-score [14] | composite z-score [15] | composite z-score [16] | composite z-score [17] | composite z-score [18] | composite z-score [19] | composite z-score [20]
COCCOC(=O)N1C(=O)[C@@]2(c3cc(C#CCCO)ccc31)[C@H](c1ccccc1OCCO)N1[C@H](c3ccccc3)[C@H](c3ccccc3)OC(=O)[C@H]1[C@@H]2C(=O)NC[C@H](O)c1ccccc1 | 1.34 | 0.704 | 0.416 | -0.428 (inactive) | 1.16 | 1.22 | 0.2 | 1.35 | 0.74 | 0.274 | 0.722 | -1.53 | 0.449 | 1.11 | 0.678 | -0.0512 | 0.275 | 0.482 | 1.38 | 1.89
CCCNC(=O)[C@@]1(Sc2ccc(C)cc2)CC(=O)N(Cc2cc(C(F)(F)F)cc(C(F)(F)F)c2)[C@@H]1c1ccc(CO)cc1I | 1.24 | 0.832 | 1.11 | -2.39 (inactive) | -0.544 | -0.656 | -0.711 | -0.372 | -0.799 | 1.08 | -0.536 | -1.41 | -1.58 | 1.54 | 1.11 | -0.0512 | 0.0141 | 0.573 | 1.68 | 0.521
C[N+](C)(C)CCCC[C@@H]1NC(=O)[C@@H]2C[C@H](C(=O)NCCCCCNC(=O)CS)[C@H](c3ccc(O)cc3)N2C1=O | 1.3 | -0.0611 | 0.346 | 4.12 (inactive) | 0.0481 | -0.638 | -0.849 | 0.0788 | 0.171 | 0.57 | -0.643 | -0.0298 | -0.739 | 0.21 | 0.669 | -0.191 | 0.138 | 0.208 | 2.19 | 1.12
CC(C)(C)OC(=O)CC[C@@]12N=C(c3ccc(OCCCO)cc3)O[C@@H]1c1ccccc1N(Cc1ccccc1)C2=O | 0.727 | 0.692 | 1.05 | -0.00084 (inactive) | 0.732 | 1.19 | -0.244 | 0.51 | 0.117 | 1.14 | -0.0568 | -2.38 | -0.202 | 0.61 | 0.621 | -0.0327 | 0.138 | 0.943 | 0.786 | 1.36
COCCOC(=O)N1C(=O)[C@@]2(c3cc(C#CC4(O)CCCCCC4)ccc31)[C@H](c1ccccc1OCCO)N1[C@H](c3ccccc3)[C@H](c3ccccc3)OC(=O)[C@H]1[C@@H]2C(=O)Nc1nc2ccccc2s1 | 0.81 | 0.55 | 0.65 | -0.318 (inactive) | 0.989 | 1.23 | 0.45 | 1.07 | 0.816 | 0.995 | 0.425 | -1.51 | 0.636 | 1.59 | 0.941 | 0.0317 | 0.275 | 0.182 | 1.46 | 2.25
